Measurements taken from PubChem BioAssay AID686978 (National Center for Advancing Translational Sciences (NCATS), 2013).
In all, about 420,000 compounds went through this assay and about 64,000 (15%) were called active. About 27% were inconclusive and are not listed. The list is a sample of the results. Unmarked numbers belong to inactive results. Calls come from the whole dose curve; as a rule, active = well fitted inhibition curve with a large enough effect; inconclusive = small, poorly fitted or top-dose-only effect; inactive = flat fitted curve, though single readings scatter.
% is set by controls: 0 for no effect and ±100 for the full control effect; potency is the fitted concentration of half-maximal effect.

Test: qHTS for Inhibitors of human tyrosyl-DNA phosphodiesterase 1 (TDP1): qHTS in cells in absence of CPT; note: nearly all actives have a fitted effect of over 55% in size
Settings: DT40 Tdp1-/- hTDP1 cells, no CPT, ATP luminescence, 48 h; activity change, negative = growth inhibition: at 46.2 µM (top of the series)
Summary of the method: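 Cells were dispensed at 400 per well, compounds added by pin tool, plates incubated ≥48 hr at 37 °C, then CellTiter-Glo added for 30 min at room temperature before luminescence reading. Line: DT40 Tdp1-/- complemented with hTDP1; camptothecin omitted.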
In the case of `O=C(NC1CC(=O)N(c2ccc(F)cc2)C1)c1cccs1` (stereo unspecified), the “activity change, negative = growth inhibition” value is reported as -16.2%.
For `O=C1N/C(=C/c2cccs2)C(=O)N1Cc1ccc(F)cc1`, the “activity change, negative = growth inhibition” value was -12.1%.
With `CSCCC1NC2(C(=O)Nc3ccc(Cl)cc32)[C@@H]2C(=O)N(C3CCCC3)C(=O)[C@H]12` (stereo partly specified) the Potency was 20.6 µM (active).
In the case of `Cc1ccc(S(=O)(=O)c2nnn3c2nc(N2CCN(c4ccccc4F)CC2)c2cc(Cl)ccc23)cc1C`, the “activity change, negative = growth inhibition” value is reported as 1.48%.
With `Cc1cccc(C(=O)N2CCc3c([nH]c4ccccc34)C2CC(C)C)n1` (stereo unspecified) the “activity change, negative = growth inhibition” value was -16.7%.
With `CC(=O)/C(=N\Nc1ccc(Cl)cc1Cl)Sc1cccc2cccnc12` the Potency was 4.11 µM (active).
In the case of `Cc1cc(/C=N/NC(=O)c2cccnc2)c(C)n1CC(C)C`, the “activity change, negative = growth inhibition” value is reported as -0.506%.
For `Cc1c(Nc2cc(N3CCCC(C)C3)c3nonc3c2[N+](=O)[O-])c(=O)n(-c2ccccc2)n1C` (stereo unspecified), the “activity change, negative = growth inhibition” value was 10.8%.
In the case of `CN(C)S(=O)(=O)N1CCN(c2ccc([N+](=O)[O-])cc2)CC1`, the “activity change, negative = growth inhibition” value is reported as -25.7%.
In the case of `CSCCC(NC(=O)c1ccco1)C(=O)NCCc1ccc(F)cc1` (stereo unspecified), the “activity change, negative = growth inhibition” value is reported as 7.74%.
For `O=C(CN1CCCC1)Nc1sc2c(c1C(=O)Nc1ccccc1)CCCC2`, the “activity change, negative = growth inhibition” value was -23.3%.
In the case of `CCc1cc(=O)oc2cc(C)cc(OC(C)C(=O)O)c12` (stereo unspecified), the “activity change, negative = growth inhibition” value is reported as 6.97%.
With `O=C(COc1ccc2c(c1)CCC2)N1CCN(c2ccc(F)cc2)CC1` the “activity change, negative = growth inhibition” value was -6.49%.
For `Cc1cccc(NC(=O)CCn2c(=O)oc3ccccc32)c1`, the “activity change, negative = growth inhibition” value was 5.57%.
With `COc1ccc(CNC(=O)C2CCN(C(=O)c3ccco3)CC2)cc1` the “activity change, negative = growth inhibition” value was -7.38%.
In the case of `CCOC(=O)c1cc2c(=O)n3ccccc3nc2n(CC2CCCO2)c1=NC(=O)c1ccc(C(C)(C)C)cc1` (stereo unspecified), the “activity change, negative = growth inhibition” value is reported as -2.39%.
For `CC(C)C1C(=O)N(Cc2cn(CCC3OCCO3)nn2)CCS(=O)(=O)N1Cc1ccc(-c2ccccc2C(F)(F)F)cc1` (stereo unspecified), the Potency was 25.9 µM (active).
With `O=Cc1c(Cl)cccc1Cl` the “activity change, negative = growth inhibition” value was -0.244%.
With `NC(=O)NC(=O)C(OC(=O)CCNS(=O)(=O)c1ccccc1)c1ccccc1` (stereo unspecified) the “activity change, negative = growth inhibition” value was 2.11%.
For `CCN(C(=O)CSc1nnc(-c2ccc(OC(F)F)cc2)n1N)C1CCS(=O)(=O)C1` (stereo unspecified), the “activity change, negative = growth inhibition” value was -2.01%.
For `COCCCNC(=O)c1c(NC(=O)c2cc(=O)c3cc(C)c(C)cc3o2)sc2c1CCCC2`, the “activity change, negative = growth inhibition” value was -16.2%.
For `CCOc1ccccc1NC(=O)C1CCC(CNc2c(N3CCOCC3)c(=O)c2=O)CC1` (stereo unspecified), the “activity change, negative = growth inhibition” value was -11.8%.
For `COc1ccccc1Nc1ncnc2c1oc1ccccc12`, the Potency was 11.6 µM (active).
In the case of `Cc1c(C(=O)N2CCCC2)oc2c1-c1nn(CC(=O)NCc3ccc(OC(C)C)cc3)cc1CC2`, the Potency is reported as 20.6 µM (active).
For `O=C(c1ccc(NS(=O)(=O)c2ccc3[nH]c(=O)[nH]c3c2)cc1)N1CCCCC1`, the “activity change, negative = growth inhibition” value was -0.463%.
In the case of `CN1CCNC(=O)C1CC(=O)NCCC1=CCCCC1` (stereo unspecified), the “activity change, negative = growth inhibition” value is reported as 2.56%.
In the case of `COc1ccc(/C(O)=C2/C(=O)C(=O)N(CC3CCCO3)C2c2ccc(OC)c(OC)c2)cc1` (stereo unspecified), the “activity change, negative = growth inhibition” value is reported as 5.95%.
For `COC(=O)[C@@H]1CC(O)CN1C(=O)C12CC3CC(CC(C3)C1)C2` (stereo partly specified), the “activity change, negative = growth inhibition” value was -4.84%.
For `CCc1ccc(NC(=O)Cn2nc(C)c([N+](=O)[O-])c2C)cc1`, the “activity change, negative = growth inhibition” value was -5.71%.
For `CCc1nn(-c2cc(Oc3cccc4ccccc34)nc(-c3ccccc3)n2)c(N)c1C#N`, the Potency was 16.4 µM (active).
For `CCN(CC)CCNC(=O)Cn1cnc2sc(C)c(S(=O)(=O)N3CCOCC3)c2c1=O`, the “activity change, negative = growth inhibition” value was -4.5%.
With `CN(C)S(=O)(=O)c1cccc(NC(=O)COC(=O)c2cc(=O)[nH]c(=O)[nH]2)c1` the “activity change, negative = growth inhibition” value was -3.13%.
With `CCCc1ccc(-c2c(C)sc(NC(=O)c3ccnn3C)c2C#N)cc1` the Potency was 20.6 µM (active).
In the case of `CN(C(=O)COC(=O)CCCc1c[nH]c2ccccc12)c1c(N)n(Cc2ccccc2)c(=O)[nH]c1=O`, the “activity change, negative = growth inhibition” value is reported as 16.9%.
With `COc1ccccc1NC(=O)C1=C(C)NC(=O)NC1c1ccc(C)s1` (stereo unspecified) the “activity change, negative = growth inhibition” value was -13.6%.
For `CN1CCN(C(=O)c2ccc(-c3ccc(Br)cc3)o2)CC1`, the “activity change, negative = growth inhibition” value was -18.3%.
In the case of `COc1ccccc1C(=O)NCC(=O)OCC(=O)Nc1nnc(-c2ccccc2)o1`, the “activity change, negative = growth inhibition” value is reported as 0.346%.
For `Cc1ccc2nc(COc3cccc(NC(=O)Nc4ccc(C)c(Cl)c4)c3)cc(=O)n2c1`, the “activity change, negative = growth inhibition” value was -20.4%.
For `C/C(N)=C(/C#N)C(=O)COC(=O)CNS(=O)(=O)c1ccc(C)cc1`, the “activity change, negative = growth inhibition” value was -4.68%.
For `CC(C)(CNC(=O)c1ccc(Cl)c(S(=O)(=O)N2CCc3ccccc3C2)c1)N1CCOCC1`, the Potency was 23.1 µM (active).
In the case of `O=C(CNC(=O)c1ccccc1Br)NNC(=O)c1cccs1`, the “activity change, negative = growth inhibition” value is reported as 3.7%.
In the case of `Cc1ccccc1OCC(=O)Nc1ccc2c(c1)ncn2C`, the “activity change, negative = growth inhibition” value is reported as -1.77%.
In the case of `N#CCCN(C(=O)COC(=O)C1CCN(c2ccc(C(F)(F)F)cn2)CC1)c1ccc(F)cc1`, the “activity change, negative = growth inhibition” value is reported as -13.5%.
With `CC1CN(C(=O)CCC(=O)NC2CCN(Cc3ccccc3)CC2)c2ccccc2O1` (stereo unspecified) the “activity change, negative = growth inhibition” value was 4.16%.
In the case of `Cc1cc(NC(=O)c2ccccc2C)no1`, the “activity change, negative = growth inhibition” value is reported as 6.48%.
With `COc1ccc(CNc2nc(NCc3ccc(OC)cc3)c3ncn(C4CCCC4)c3n2)cc1` the Potency was 2.31 µM (active).
In the case of `c1ccc2c(c1)C(=NC1CCCCC1)NC2=NC1CCCCC1`, the Potency is reported as 14.6 µM (active).
For `O=C1CC(c2cccc(Br)c2)C2=C(CCCC2=O)N1` (stereo unspecified), the “activity change, negative = growth inhibition” value was -15.9%.
With `O=C(CN(C(=O)c1nsc(Cl)c1Cl)c1cccc(F)c1)NC1CCCC1` the “activity change, negative = growth inhibition” value was -10.5%.
In the case of `CCn1ccnc1CN(C)C(=O)c1cc(COc2ccc(Cl)cc2OC)on1`, the “activity change, negative = growth inhibition” value is reported as -27%.
In the case of `O=C(CSc1nnc(-c2ccncc2)n1C1CCCCC1)Nc1ccccc1`, the “activity change, negative = growth inhibition” value is reported as -10.6%.
